From PubChem BioAssay
MIN6 prolif: MIN6 beta-cell proliferation induction; MIN6 cells proliferation, ATPlite luminescence, 48 h; cells starved in 0.2% serum; 100% = growth in 10% serum; proliferation, % at 10 µM; 330,000 tested, 0.29% active; AID 2380;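 active = compounds whose signal lies at least 3.5 SD above the mean of all wells on their plate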;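 note: 0% = DMSO-treated cells in low-serum medium and 100% = 10% serum control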
ALR inh: inhibitors of human sulfhydryl oxidase ALR; inhibition, % (test concentration not listed); purified ALR, DTT oxidation, H2O2 HRP-luminol luminescence; P55789; 290,000 tested, 3.8% active;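 active = mean replicate inhibition above about 79%, with every replicate also reaching it, limit read from the data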
Target sequence (P55789 whole entry, looked up): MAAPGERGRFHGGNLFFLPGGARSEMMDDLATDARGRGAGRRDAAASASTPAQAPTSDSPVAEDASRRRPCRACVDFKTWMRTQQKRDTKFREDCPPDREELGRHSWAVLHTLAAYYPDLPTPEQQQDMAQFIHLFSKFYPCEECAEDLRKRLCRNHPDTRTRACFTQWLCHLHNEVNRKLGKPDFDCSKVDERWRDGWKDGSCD
JMJD2C inh: human JMJD2C demethylase inhibition; 330,000 tested, 0.069% active; GST-JMJD2C(1-420) H3K9me3 demethylation, DELFIA europium; inhibition, % at 2.35 µM; Q9H3R0;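 active = more than half of a compound's replicate wells show inhibition beyond 50%, single wells judged on their own value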;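 note: signal counts dimethyl H3K9 product captured on neutravidin plate; 0% = median of DMSO wells and 100% = 0.3 times that DMSO median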
PfM18AAP inh: blocks P. falciparum M18 aspartyl aminopeptidase. recombinant PfM18AAP, H-Glu-NHMec fluorogenic cleavage. inhibition, % at 7.35 µM. 290,000 tested, 1.2% active. AID 1822;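 active = inhibition above the campaign mean inhibition over all tested compounds plus 3 SD, cut at about 28% in these data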;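 note: 0% = plate median of test compound wells and 100% = 2 mM ZnCl2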
Exocytosis inh: blocks lytic granule exocytosis; 360,000 tested, 0.66% active; inhibition, % at 10 µM; TALL-104 LAMP-1 surface exposure, flow cytometry; cells stimulated with thapsigargin and PMA;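 active = inhibition above about 55%, limit read from the data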
SMARCA2 act: increases SMARCA2 function in MMTV reporter cells | MG213 cells, MMTV-luciferase reporter, dexamethasone, overnight | activation, % at 9.1 µM | 370,000 tested, 1% active; in the data active = activation above about 7.8%;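 note: 0% = vehicle wells and 100% = reference activator wells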
Granule exo CP1: blocks lytic granule exocytosis | shares compounds with Exocytosis inh | TALL-104 cells, LAMP-1 externalization, flow cytometry; stimulated with PMA plus thapsigargin | inhibition, % at 10 µM | 1,500 tested, 11% active; in the data active = inhibition above about 60%;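 note: 0% = stimulated vehicle wells and 100% = unstimulated wells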
* = called active by the depositor; ? = inconclusive; . = no result given. Compounds with a hit are over-represented: about 5.4% of the library has one in this group of screens.

SMILES	MIN6 prolif	ALR inh	JMJD2C inh	PfM18AAP inh	Exocytosis inh	SMARCA2 act	Granule exo CP1
COC[C@@H]1CCCN1c1cccc2c1S(=O)(=O)N(C1CC1)CCCO2	.	.	.	.	.	-3	.
Cc1cnc(C(=O)OCC(=O)NCCc2ccccc2)cn1	1	.	-4	-2	110*	-2	-4
O=C(CS(=O)(=O)c1ccc(Cl)cc1)NCc1ccccc1	-2	0	-2	2	-3	0	.
O=C(N/C(=C\c1ccc([N+](=O)[O-])cc1)C(=O)N1CCCCC1)c1ccccc1	-2	11	2	8	2	2	.
Cc1oc(=O)c(NC(=O)c2ccc(Cl)cc2)cc1C(=O)c1ccccc1	-6	?	7	-32	103*	4	-9
Cc1ccc(S(=O)(=O)N2CCC(C(=O)NCc3cccs3)CC2)cc1	.	.	.	.	.	-1	.
Cc1cc(N2C(=O)C(O)=C(C(=O)c3cc4ccccc4o3)C2c2cccs2)no1 (stereo unspecified)	-2	-1	2	20	-2	2	.
Cc1ccc(Br)cc1S(=O)(=O)N1CCN(c2ccccc2)CC1	-2	0	-5	4	66*	-3	-1
C=CCNc1ncnc2c1cnn2-c1cccc(C)c1	-4	-3	-1	4	-2	3	.
CN(C)c1ccc(C(C(=O)NCc2ccccc2)N(Cc2ccco2)C(=O)c2snc(C(N)=O)c2N)cc1 (stereo unspecified)	.	12	5	-1	99*	-4	2
CN(C)/C=C\C(=C/C(=O)C(F)(F)F)Nc1ccccc1Oc1ccccc1	-5	-1	-10	4	77*	-1	-2
CCOC(=O)N1CCN(C(=O)CSc2ccc3nnc(-c4cccnc4)n3n2)CC1	-1	-1	5	-4	87*	-1	-13
NC1=NC(=O)/C(=C/c2cn(CCC(=O)O)nc2-c2ccc(F)cc2)S1	0	.	2	-7	0	-1	.
CCOc1ccc(NC(=O)C2C(c3ccccc3)C2(Cl)Cl)cc1 (stereo unspecified)	-2	1	-2	0	81*	0	-14
COC(=O)CCS(=O)(=O)c1nc(-c2ccccc2)cc(C(F)(F)F)n1	-5	98*	2	-4	87*	.	20
CCN(CC)c1ccc(NC(=O)c2ccco2)cc1	-6	3	-4	-11	-3	4	.
c1ccc2[nH]c(Cn3nnc4ccccc43)nc2c1	1	.	0	.	59*	0	-5
N#Cc1ccccc1CSc1ncccc1C(=O)O	-1	-9	-10	-1	-3	-2	.
O=C(Nc1ccccc1N1CCOCC1)c1cccc(Oc2ccccc2)c1	-5	.	1	4	63*	0	-13
CCOC(=O)N1CCN(S(=O)(=O)c2ccc(C(=O)Nc3nc4ccccc4s3)cc2)CC1	-1	-4	4	-1	100*	-2	-10
CN(C)CC(O)COC(c1ccc(Cl)cc1)c1ccc(Cl)cc1 (stereo unspecified)	-6	0	-23	-7	66*	2	-3
CC(C)(C)c1ccc(-c2nnc3n2N=C(c2ccc4ccccc4c2)CS3)cc1	.	.	.	.	.	-4	.
COC(=O)C(C(=O)Nc1ccccc1C)C1CCCC1 (stereo unspecified)	-3	-3	-3	-13	-2	0	.
C[C@H]1COc2cc(F)ccc2S(=O)(=O)N1C	.	.	.	.	.	-3	.
COCCNC(=S)Nc1ccc(Cl)c(Cl)c1	2	-6	-6	3	-4	0	.
CC(=O)Nc1ccc(-c2csc(NC(=O)c3ccc(C)o3)n2)cc1	-3	11	-13	14	-3	-3	.
CCCCc1ccc(NC(=O)N[C@@H](CC(C)C)C(=O)O)cc1	2	3	1	11	-1	3	.
COc1cc(NC(=O)C2CCCN(S(=O)(=O)c3ccc(Br)s3)C2)cc(OC)c1 (stereo unspecified)	.	.	.	.	.	-4	.
O=C(Nc1ccc2c(c1)OCO2)C1CCCN(c2nc3ccccc3s2)C1 (stereo unspecified)	-2	-26	-2	4	62*	.	-13
CC(C(=O)N1CCc2ccccc21)N1CCN(c2cccc(C(F)(F)F)c2)CC1 (stereo unspecified)	-1	6	7	1	61*	-4	-13
